HepG2 viability = counter-screen for TGF-b inhibitors: cytotoxicity in HepG2 cells; HepG2 CAGA-GFP viability, ATP luminescence, 18 h; AID 588856; actives 0.76% (n = 410,000); Potency, µM (titrated, usually from 46.1 µM), for inactives: top-dose activity change, negative = cytotoxicity, usual class: cytotoxic; note: potency is the fitted concentration of half-maximal effect
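HepG2 CAGA-GFP cells (1000/well, DMEM with 1% FBS) received compound, then TGF-beta at 500 pg/mL final, and were incubated 18 hours at 37 degrees C. Viability was read by CellTiter-Glo luminescence. Media-only wells were set as complete cell-killing and DMSO as no toxicity.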
TGFb SMAD3 inh = TGF-b pathway inhibition; HepG2 CAGA-GFP TGF-b/SMAD3 reporter, GFP fluorescence, 18 h; TGF-beta stimulated, 500 pg/mL final; Potency, µM (highest dose often 46.1 µM), without a hit: at the top dose activity, negative = inhibition, hits mostly inhibitors; actives 1.2% (n = 410,000); AID 588855; note: potency is the fitted concentration of half-maximal effect; % is set by controls: 0 for no effect and ±100 for the full control effect; nearly all actives have a fitted effect of over 65% in size
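Inhibition of TGF-beta-driven CAGA-GFP reporter expression in HEPG2 cells is measured by cellular GFP fluorescence after 18 h stimulation with 500 pg/mL recombinant TGF-beta in 1% FBS medium at 37 degrees C.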
TDP1 cell noCPT = qHTS for Inhibitors of human tyrosyl-DNA phosphodiesterase 1 (TDP1): qHTS in cells in absence of CPT | DT40 Tdp1-/- hTDP1 cells, no CPT, ATP luminescence, 48 h | Potency, µM (highest dose often 46.2 µM), inactives show at the top dose activity change, negative = growth inhibition, actives largely listed as inhibitors | actives 15% (n = 420,000) | AID 686978, 2013; note: potency is the fitted concentration of half-maximal effect; % is set by controls: 0 for no effect and ±100 for the full control effect; nearly all actives have a fitted effect of over 55% in size
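Seeded 400 DT40-hTDP1 cells/well (vehicle DMSO, no 20 nM CPT); pinned compounds; ≥48 hr at 37 °C; CellTiter-Glo luminescence as viability measure.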
IL-1B inflam inh = blocks inflammasome-driven IL-1 beta release; THP-1 LPS/ATP IL-1B secretion, AlphaLISA, 16 h; hits give low values; activity change, % at 57.5 µM; actives 4.7% (n = 360,000); AID 743279; in the data active = activity change below about -50%; inconclusive = mostly about -30% to -49%; note: % is set by controls: 0 for no effect and ±100 for the full control effect
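Secreted IL-1B measured by AlphaLISA bead assay after 16 h compound exposure of THP-1 cells; compounds (final up to 57.5 uM) added 1 h before LPS (250 ng/mL) and ATP (1.25 mM) stimulation; lower signal means less secretion.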
TDP1 inh = inhibitors of human tyrosyl-DNA phosphodiesterase TDP1. Q9NUW8. recombinant TDP1, AlphaScreen DNA substrate cleavage. Potency, µM (titrated, usually from 130 µM), for inactives: at the highest dose activity change, negative = inhibition, most hits filed as inhibitors. actives 0.28% (n = 350,000). AID 485290; note: potency is the fitted concentration of half-maximal effect; % is set by controls: 0 for no effect and ±100 for the full control effect; nearly all actives have a fitted effect of over 40% in size
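Signal: AlphaScreen proximity between streptavidin donor and anti-FITC acceptor beads on intact substrate. Reaction: Tdp1 1 nM, substrate 15 nM final, 5 min RT after 15 min compound preincubation.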
TDP1 cell CPT = DT40-hTDP1 cell growth loss with CPT; actives 12% (n = 420,000); Potency, µM (series often up to 46.2 µM), for the others: at the highest dose activity change, negative = growth inhibition, most hits filed as inhibitors; chicken DT40 Tdp1-/-;hTDP1 cells + 20 nM CPT, ATP luminescence, 48 h; note: potency is the fitted concentration of half-maximal effect; % is set by controls: 0 for no effect and ±100 for the full control effect; nearly all actives have a fitted effect of over 55% in size
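Chicken DT40 Tdp1-/- cells stably complemented with human TDP1 were seeded at 400 cells/well in medium containing 20 nM camptothecin, exposed to pin-transferred compounds, and grown at 37 °C for at least 48 hr. Viability was read as ATP luminescence.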
An asterisk follows results filed as active. Most compounds without a hit are left out; they make up all but 19% or so of the library. Unless noted, calls come from the whole dose curve; as a rule, active = well fitted curve in the direction sought with a large enough effect; inconclusive = small, poorly fitted or top-dose-only effect, or another doubt; inactive = no such curve, though single readings can be large; an effect the other way counts as inactive or inconclusive.

`CCOC(=O)c1c(C)oc2c1c(C=NCCC(=O)O)c(O)c1ccccc12` gave HepG2 viability -13%, TGFb SMAD3 inh -26%, TDP1 cell noCPT -21%, IL-1B inflam inh 0, TDP1 inh 8% and TDP1 cell CPT -1%.
Screening CCOC(=O)c1ccc(NC(=S)NCCc2ccccc2F)cc1 returned HepG2 viability -23%, TGFb SMAD3 inh inconclusive, TDP1 cell noCPT 23µM*, IL-1B inflam inh 72, TDP1 inh 5% and TDP1 cell CPT inconclusive.
CCC1CN(C(=O)Nc2ccc(C)cc2)c2cc(C)ccc2O1 (configuration not stated) was read as HepG2 viability -14%, TGFb SMAD3 inh -1%, TDP1 cell noCPT 16µM*, IL-1B inflam inh -11, TDP1 inh -1% and TDP1 cell CPT inconclusive.
`Cc1ccc(C)c(S(=O)(=O)c2cnc(SCC(=O)Nc3ccc(F)cc3F)[nH]c2=O)c1` gave HepG2 viability 0%, TGFb SMAD3 inh 6% and TDP1 inh -2%.
Screening CCOc1cc(/C=C/C(=O)c2ccc(OC)c(CN3CCOCC3)c2)cc(Br)c1O returned HepG2 viability 2%, TGFb SMAD3 inh 20%, TDP1 cell noCPT inconclusive, IL-1B inflam inh -96* and TDP1 cell CPT inconclusive.
For COc1ccc(-c2noc(-c3ccc(NCc4ccco4)c([N+](=O)[O-])c3)n2)cc1OC the results were HepG2 viability 1%, TGFb SMAD3 inh 10%, TDP1 cell noCPT 9.2µM*, TDP1 inh 6% and TDP1 cell CPT 13µM*.
Screening C=C(C)c1cccc(C(C)(C)NC(=O)Nc2ccc(C)cn2)c1 returned HepG2 viability -4%, TGFb SMAD3 inh inconclusive, TDP1 cell noCPT 18µM*, IL-1B inflam inh -6, TDP1 inh -4% and TDP1 cell CPT 18µM*.
CCCNS(=O)(=O)c1cccc(C(=O)OCc2cc(=O)oc3cc(OC)ccc23)c1 was read as HepG2 viability 16%, TGFb SMAD3 inh inconclusive, TDP1 cell noCPT 1µM*, IL-1B inflam inh 31, TDP1 inh 3% and TDP1 cell CPT 1µM*.
Screening Cc1cccc(C)c1NC(=O)CNC(=O)C(Cc1ccccc1)NC(=O)c1ccccc1 (configuration not stated) returned HepG2 viability -19%, TGFb SMAD3 inh 11%, TDP1 cell noCPT inconclusive, IL-1B inflam inh -21, TDP1 inh 4% and TDP1 cell CPT -17%.
Screening Cc1ccc(-n2ncc3c(N4CCN(Cc5ccccc5)CC4)ncnc32)cc1Cl returned HepG2 viability -2%, TGFb SMAD3 inh 7%, TDP1 cell noCPT 9.2µM*, TDP1 inh 8% and TDP1 cell CPT 8.2µM*.
`Cc1ccc(OCc2nc3ccccc3[nH]2)cc1` gave HepG2 viability -6%, TGFb SMAD3 inh -5%, TDP1 cell noCPT inconclusive, IL-1B inflam inh inconclusive, TDP1 inh -3% and TDP1 cell CPT inconclusive.
`COc1ccccc1C(=O)NCCCCNC(=O)c1ccccc1OC` gave HepG2 viability 7%, TGFb SMAD3 inh 29%, TDP1 cell noCPT -11%, IL-1B inflam inh 10 and TDP1 cell CPT -4%.

Bioassay records: PubChem BioAssay, National Center for Advancing Translational Sciences (NCATS)
